# Test results published in PubChem BioAssay (NCATS).
# “And” between values parts separate entries of the source, which are not always exact repeats. Equal values may be shown once. Unmarked numbers belong to inactive results. Records with an inconclusive call do not appear. Where a call stands in place of a potency, no number is given. The source made the active and inactive calls. Unless noted, calls come from the whole dose curve; as a rule, active = well fitted curve in the direction sought with a large enough effect; inconclusive = small, poorly fitted or top-dose-only effect, or another doubt; inactive = no such curve, though single readings can be large; an effect the other way counts as inactive or inconclusive.
# Key:
# [1] = molecular target: Cytochrome P450 1A2 (Homo sapiens) (UniProt P05177); assay: p450-cyp1a2 (AID 410; calls by dose curve; note: potency is the fitted concentration of half-maximal effect)
# Procedure, shortened: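 Read-out is luminescence from luciferin produced by CYP1A2 demethylation of Luciferin-ME (100uM, at Km). Detection reagent stopped the 60 min NADPH-dependent reaction; signals were normalized to 57 uM furafylline.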
# [2] = molecular target: Glucocorticoid receptor (Homo sapiens) (UniProt P04150); assay: GR-GFP Redistribution (AID 450;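 active = compounds whose dose series gives a full or clear partial fitted curve of increased nuclear translocation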; note: potency is the fitted concentration of half-maximal effect); conditions: U2OS GR-GFP nuclear translocation, laser cytometry, 2 h
# [3] = molecular target: Glucocorticoid receptor (Homo sapiens) (UniProt P04150); assay: GR-EFC Redistribution (AID 451; calls by dose curve; note: potency is the fitted concentration of half-maximal effect); conditions: CHO-K1 GR-EFC translocation, beta-gal luminescence, 2 h
# Procedure, shortened: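 Translocation of GR-ED fusion to nuclear EA restores b-gal, read by luminescence after 1 h room-temperature detection. Engineered CHO-K1 biosensor cells, 1,000/well, exposed 2 h at 37 C to titrations up to 46 uM final.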
# [4] = molecular target: Mitogen-activated protein kinase 10 (Mus musculus) (UniProt Q61831); assay: JNK3 AlphaScreen Assay (AID 530; active = well fitted curve in either direction with a large enough effect, not every such curve was filed as active;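 note: kinase came from lysate of stimulated human HepG2 cells; signal reports phosphorylation of biotinylated GST-cJun 1-79 at Ser73 with 10 µM ATP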)
# Procedure, shortened: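 Kinase buffer: 20 mM Tris-HCl pH 7.6, 10 mM MgCl2, 1 mM DTT, 0.1 mM Na3VO4, 0.01% Tween-20; ATP 10 uM. Substrate biotin-GST-cJun(1-79), enzyme from activated HepG2 lysates. Detection by Ser73 phospho-antibody AlphaScreen.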
# [5] = molecular target: 3',5'-cyclic-AMP phosphodiesterase 4B (Homo sapiens) (UniProt Q07343); assay: qHTS Assay for Inhibitors of PDE-IV (AID 607; active = well fitted activation curve with a large enough effect in the main read-out, with a control signal flat, not every such curve was filed as active)
# Procedure, shortened: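 HEK293 ACTOne cells with CNG channel (1000/well), endogenous PDE4; membrane potential dye, compounds up to 22.9 uM final. Fluorescence Ex 535/Em 590; RO 20-1724 (100 uM final) as reference.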
# [6] = molecular target: Cytochrome P450 3A4 (Homo sapiens) (UniProt P08684); assay: qHTS Assay for Activators of Cytochrome P450 3A4 (AID 885); note: nearly all actives have a fitted effect of over 65% in size
# Procedure, shortened: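 Human CYP3A4 dealkylates Luciferin-PPXE to luciferin, which luciferase detection converts to light. Substrate was at its KM (25uM), buffer 200mM KPO4, reaction 60 min at RT.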
# [7] = molecular target: Ubiquitin carboxyl-terminal hydrolase 1 (Homo sapiens) (UniProt O94782); assay: Inhibitors of USP1/UAF1: Pilot qHTS (AID 504865); note: nearly all actives have a fitted effect of over 35% in size; note: potency is the fitted concentration of half-maximal effect;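 for activity change, negative = inhibition: rhodamine fluorescence freed from ubiquitin-rhodamine substrate followed over time; top concentration of the series differs between compounds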
# Procedure, shortened: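 1nM USP1/UAF1 + cpd, 15 min RT; start w/ Ub-Rho 150nM final; kinetic FL 480/540 nm, 6 reads q60 s. Buffer 50mM HEPES pH 7.8, 0.5mM EDTA, 1mM TCEP, 0.01% Tween-20, 0.1 mg/ml BSA.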
# [8] = molecular target: DNA dC->dU-editing enzyme APOBEC-3G (Homo sapiens) (UniProt Q9HC16); assay: qHTS for inhibitors of Vif-A3G interactions: Validation (AID 588379)
# Procedure, shortened: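 Yellow fluorescence (Ex 488, Em 500-530) of Vif-coexpressing HeLa A3G-eYFP cells, scanned by Acumen cytometer, reports blocked A3G degradation. Cells plated at 700/well overnight at 37 deg C before compound addition, then a further overnight compound incubation at 37 deg C.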
# [9] = system: Zika virus NS2B-NS3 protease; assay: Primary screen GU AMC qHTS for Zika virus inhibitors (AID 1347154); note: nearly all actives have a fitted effect of over 70% in size
# Procedure, shortened: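 Fluorogenic AMC-substrate cleavage by noncovalent NS2B-NS3 protease complex (25 nM, pH 8.0 Tris buffer with Tween 20) followed for 15 minutes at room temperature (~20% conversion). Percent inhibition from ex340/em450 signal change, fitted by 4-parameter Hill equation.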
# [10] = Primary qHTS for small molecule stabilizers of the endoplasmic reticulum resident proteome: Secreted ER Calcium Modulated Protein (SERCaMP) assay (AID 1508630)
# Procedure, shortened: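 The SH-SY5Y reporter protocol was run at 3 concentrations up to 38.3 uM (primary) or 11 concentrations (follow-up): 16 h compound, 100 nM thapsigargin for 4 h, then extracellular luciferase luminescence.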
# [11] = molecular target: Cytochrome P450 3A4 (Homo sapiens) (UniProt P08684); assay: qHTS Assay for Inhibitors and Substrates of Cytochrome P450 3A4 (AID 884); note: potency is the fitted concentration of half-maximal effect; nearly all actives have a fitted effect of over 50% in size
# Procedure, shortened: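 Luminescent readout of luciferin produced by CYP3A4 (20 nM) dealkylation of Luciferin-PPXE, 25 uM (its KM). NADPH-driven reaction ran 60 min at RT after 10 min compound preincubation; data scaled to 57 uM ketoconazole as 100% inhibition.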
# [12] = molecular target: Cytochrome P450 2D6 (Homo sapiens) (UniProt P10635); assay: qHTS Assay for Inhibitors and Substrates of Cytochrome P450 2D6 (AID 891); note: nearly all actives have a fitted effect of over 60% in size; note: potency is the fitted concentration of half-maximal effect;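 for activity change, negative = inhibition: luciferin methyl ether substrate demethylated by CYP2D6 with NADPH regeneration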
# Procedure, shortened: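 Luminescent read-out of luciferin formed by 5 nM human CYP2D6 demethylating 30 uM Luciferin-ME EGE (Km level) over 60 min at room temperature after NADPH regeneration addition. Data normalized to full inhibition by 1.43 uM quinidine.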
# [13] = AP1 Signaling Pathway (AID 357; active = well fitted curve in either direction with a large enough effect, not every such curve was filed as active;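 note: ME-180 reporter cells stimulated with EGF at its EC50 level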); conditions: ME-180 AP-1-bla reporter, EGF-induced, beta-lactamase ratio, 5 h; at 38 µM (top of the series)
# Procedure, shortened: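 Read-out was the 460nm/530nm emission ratio (excitation 405nm) after CCF4 loading for 2.5 hours at room temperature. Cells carried an AP-1-driven beta-lactamase reporter, were stimulated with EC50 EGF plus compound for 5 hours, and AC50 values came from titrations.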
# [14] = NFAT Signaling Pathway (AID 444; active = well fitted curve in either direction with a large enough effect, not every such curve was filed as active;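 note: carbachol stimulus at about its EC50 of 1 µM final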); conditions: Jurkat NFAT-bla M1, carbachol, beta-lactamase ratio, 5 h; at 38 µM (top of the series)
# Procedure, shortened: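 Read-out: CCF4 FRET ratio (460 nm/530 nm) after 1 h RT dye loading, used for %activity and AC50 from titration series. Cells: Jurkat NFAT-β-lactamase/M1 line, treated with compound plus 1 uM carbachol for 5 h, 37 °C.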
# [15] = Stat Signaling Pathway (AID 446; active = well fitted curve in either direction with a large enough effect, not every such curve was filed as active;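 note: ME-180 cervical cancer cells given 40 pM IL-6 alongside compound; SIE-controlled beta-lactamase reporter measured as 460/530 nm FRET emission ratio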); conditions: ME-180 (cervical carcinoma) SIE beta-lactamase reporter, IL-6 stimulated, 5 h; at 38 µM (top of the series)
# Procedure, shortened: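 Normalization used AC90 stimulation (300 pM IL-6) and AC90 inhibition (125 nM pan-JAK inhibitor at 40 pM IL-6). The underlying signal is SIE-driven beta-lactamase in ME-180 cells after 5 h IL-6 exposure with compound.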
# [16] = molecular target: Guanine nucleotide-binding protein G(i) subunit alpha-1 (Homo sapiens) (UniProt P63096); assay: qHTS Assay for Inhibitors of RGS12 GoLoco Motif Activity (Green Fluorophore) (AID 879);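 note: negative values mean loss of peptide binding seen as reduced polarization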
# Procedure, shortened: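 A drop in FITC polarization marked displacement of the FITC-tagged RGS12 GoLoco peptide (10 nM) from Gαi1 (50 nM). Compounds were incubated 10 min at room temperature in Tris pH 7.5 buffer containing 150 mM NaCl, 0.1 mM GDP and 0.05% NP40; unlabeled peptide titration served as control.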
# [17] = molecular target: Cytochrome P450 2C9 (Homo sapiens) (UniProt P11712); assay: qHTS Assay for Inhibitors and Substrates of Cytochrome P450 2C9 (AID 883); note: nearly all actives have a fitted effect of over 60% in size
# Procedure, shortened: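 Luminescent read-out of deoxyluciferin hydroxylation, normalized to 57uM sulphaphenazole (AC100). Reaction: 10nM enzyme, 100uM Luciferin-H (equal to KM), 25mM KPO4, 10 min compound preincubation, then 60 min with NADPH regeneration, both at 37C.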
# [18] = molecular target: Cytochrome P450 2C19 (Homo sapiens) (UniProt P33261); assay: qHTS Assay for Inhibitors and Substrates of Cytochrome P450 2C19 (AID 899); note: nearly all actives have a fitted effect of over 60% in size
# Procedure, shortened: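 Luminescence readout of luciferin formed from 10uM Luciferin-H EGE (KM level) by 5 nM CYP2C19 in 50mM KPO4. 60 min NADPH-driven reaction at 37C after 10 min compound preincubation; data scaled to 57uM ketoconazole inhibition.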
# [19] = Confirmation and Secondary Assay for Modulators of Hemoglobin Beta Chain Splicing at IVS2 654 locus (AID 910);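 note: HeLa cells stably carrying EGFP split by mutant beta-globin IVS2-654 intron; per-well total GFP intensity by laser scanning cytometry after 2-day treatment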
# Procedure, shortened: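 Readout: per-well total peak green fluorescence (488 nm ex, 500–520 nm em) from objects 5–250 µm, reflecting correct splicing of an EGFP-654 reporter. Compounds were applied for 2 days at 37 °C to overnight-plated HeLa EGFP-654 cells; controls were DMSO and 500 nM IVS2-654 PNA.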
# [20] = qHTS Assay for Identification of Small Molecule Agonists for Thrombopoietin (TPO) Signaling Pathway (AID 917)
# Procedure, shortened: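 Ba/F3 (mouse) + hTPO receptor + GpIIb-promoter luciferase; IL-3 withdrawn overnight; compound + 26 pM TPO (EC50), 24 hrs, 37 C, 5% CO2; Steadylite luminescence, 10 min RT.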
# [21] = Confirmation and Secondary Assay for Modulators of Hemoglobin Beta Chain Splicing at IVS2 705 locus (AID 930);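 note: HeLa cells stably expressing the EGFP-705 splicing reporter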
# Procedure, shortened: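 Restored EGFP fluorescence after 2-day compound exposure reports splicing correction in IVS2-705 EGFP reporter HeLa cells; positive control was 500 nM splice-blocking PNA oligo. Signal measured as well total peak GFP intensity (488 nm excitation).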
# [22] = molecular target: Muscarinic acetylcholine receptor M1 (Rattus norvegicus) (UniProt P08482); assay: qHTS Assay for Antagonists of Acetylcholine Muscarinic M1 Receptor: Measurement of IP-One Response (AID 944); note: nearly all actives have a fitted effect of over 75% in size
# Procedure, shortened: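 Antagonism was measured as loss of carbachol-driven (EC80) IP1 accumulation in CHO cells carrying rat M1, using a homogeneous IP-One TR-FRET kit read at 620 and 665 nm.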
# [23] = molecular target: Pyruvate kinase (Leishmania mexicana) (UniProt Q27686); assay: qHTS Validation Assay for Inhibitors of Leishmania Mexicana Pyruvate Kinase (AID 945)
# Procedure, shortened: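 Purified LmPYK (E451W mutant, 0.2 nM) was incubated 1 h at room temperature with 0.5 mM PEP and 0.1 mM ADP in 50 mM imidazole pH 7.2, 50 mM KCl, 7 mM MgCl2; ATP formed was read by PKLight luminescence, normalized to DMSO wells.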
# [24] = molecular target: Pyruvate kinase PKM (Homo sapiens) (UniProt P14618); assay: qHTS Assay for Activators of Human Muscle Pyruvate Kinase (AID 954; active = well fitted curve in the direction sought with a large enough effect, not every such curve was filed as active)
# Procedure, shortened: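 Compound pinned into substrate mix (0.5 mM PEP, 0.1 mM ADP), then 0.1 nM PKM2 added; 1 h, RT. Stop/detection luciferase reagent added, luminescence read. Normalized to no-inhibition and no-enzyme or reference-inhibitor controls.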
# [25] = molecular target: Alpha-galactosidase A (Homo sapiens) (UniProt P06280); assay: Counterscreen for Glucocerebrosidase Inhibitors: qHTS Assay for Human alpha-Galactosidase at pH 4.5 (AID 992)
# Procedure, shortened: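 Steps: enzyme (2 nM final), then compound across 0.7 nM to 77 uM, then 80 uM fluorogenic galactopyranoside substrate; incubate 20 min at room temperature; quench at pH 10; measure fluorescence at 365/440 nm.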
# [26] = molecular target: alpha-glucosidase (Oryza sativa, rice) (UniProt Q653V4); assay: Counterscreen for Glucocerebrosidase Inhibitors: qHTS Assay for Rice alpha-Glucosidase at pH 5.0 (AID 997)
# Procedure, shortened: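 Endpoint fluorogenic assay at pH 5.0: compounds (0.7 nM to 77 uM) titrated against 4 nM rice enzyme and 400 uM 4-MU-alpha-glucoside for 20 min at room temperature; NaOH/glycine stop, read ex 365/em 440 nm, Hill-fitted AC50.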
# Sequence of DNA dC->dU-editing enzyme APOBEC-3G (Homo sapiens) (Q9HC16 whole entry, looked up): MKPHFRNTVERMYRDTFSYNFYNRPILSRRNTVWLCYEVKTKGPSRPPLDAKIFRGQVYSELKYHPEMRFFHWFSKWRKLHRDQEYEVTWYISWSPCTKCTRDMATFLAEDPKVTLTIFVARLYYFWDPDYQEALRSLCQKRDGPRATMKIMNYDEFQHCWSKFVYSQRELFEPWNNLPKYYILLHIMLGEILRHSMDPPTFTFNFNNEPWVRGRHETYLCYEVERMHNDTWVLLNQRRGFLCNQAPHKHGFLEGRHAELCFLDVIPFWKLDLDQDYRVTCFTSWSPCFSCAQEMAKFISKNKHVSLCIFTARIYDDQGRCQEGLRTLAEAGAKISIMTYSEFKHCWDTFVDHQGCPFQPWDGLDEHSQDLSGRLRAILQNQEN
# Sequence of Ubiquitin carboxyl-terminal hydrolase 1 (Homo sapiens) (O94782 whole entry, looked up): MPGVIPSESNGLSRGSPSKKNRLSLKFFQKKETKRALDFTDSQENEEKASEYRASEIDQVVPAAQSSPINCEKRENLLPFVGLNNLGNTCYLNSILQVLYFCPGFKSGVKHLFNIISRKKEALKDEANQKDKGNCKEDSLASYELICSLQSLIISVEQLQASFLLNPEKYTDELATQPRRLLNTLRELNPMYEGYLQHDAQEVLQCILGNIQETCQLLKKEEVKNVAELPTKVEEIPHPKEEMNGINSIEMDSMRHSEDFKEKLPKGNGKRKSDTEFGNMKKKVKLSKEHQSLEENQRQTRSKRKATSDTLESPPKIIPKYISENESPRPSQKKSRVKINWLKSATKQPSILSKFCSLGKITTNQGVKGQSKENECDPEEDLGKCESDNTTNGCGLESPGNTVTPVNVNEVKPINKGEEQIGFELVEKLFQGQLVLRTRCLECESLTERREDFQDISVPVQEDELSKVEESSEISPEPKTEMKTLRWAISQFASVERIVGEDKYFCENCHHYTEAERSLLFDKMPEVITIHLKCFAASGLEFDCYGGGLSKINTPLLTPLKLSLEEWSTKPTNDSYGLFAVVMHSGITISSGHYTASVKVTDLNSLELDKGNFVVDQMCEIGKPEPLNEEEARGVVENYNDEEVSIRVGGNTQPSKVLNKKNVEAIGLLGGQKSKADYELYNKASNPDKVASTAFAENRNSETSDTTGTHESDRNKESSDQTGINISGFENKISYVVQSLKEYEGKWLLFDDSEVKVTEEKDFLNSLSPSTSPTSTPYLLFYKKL
# Sequence of Cytochrome P450 2D6 (Homo sapiens) (P10635 whole entry, looked up): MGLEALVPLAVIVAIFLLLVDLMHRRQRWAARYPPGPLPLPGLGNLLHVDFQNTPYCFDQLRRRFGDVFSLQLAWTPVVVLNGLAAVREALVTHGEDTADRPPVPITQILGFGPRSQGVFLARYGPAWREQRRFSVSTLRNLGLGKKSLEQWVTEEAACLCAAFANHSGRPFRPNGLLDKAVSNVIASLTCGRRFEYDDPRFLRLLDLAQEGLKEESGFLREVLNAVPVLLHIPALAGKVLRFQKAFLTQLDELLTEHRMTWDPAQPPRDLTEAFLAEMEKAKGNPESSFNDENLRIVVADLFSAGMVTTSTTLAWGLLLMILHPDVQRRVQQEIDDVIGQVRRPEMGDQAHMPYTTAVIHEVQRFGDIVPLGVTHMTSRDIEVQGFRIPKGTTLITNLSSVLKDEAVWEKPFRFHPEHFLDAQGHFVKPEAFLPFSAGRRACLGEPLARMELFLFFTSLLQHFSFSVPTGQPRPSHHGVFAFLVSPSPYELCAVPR
# Sequence of 3',5'-cyclic-AMP phosphodiesterase 4B (Homo sapiens) (Q07343 whole entry, looked up): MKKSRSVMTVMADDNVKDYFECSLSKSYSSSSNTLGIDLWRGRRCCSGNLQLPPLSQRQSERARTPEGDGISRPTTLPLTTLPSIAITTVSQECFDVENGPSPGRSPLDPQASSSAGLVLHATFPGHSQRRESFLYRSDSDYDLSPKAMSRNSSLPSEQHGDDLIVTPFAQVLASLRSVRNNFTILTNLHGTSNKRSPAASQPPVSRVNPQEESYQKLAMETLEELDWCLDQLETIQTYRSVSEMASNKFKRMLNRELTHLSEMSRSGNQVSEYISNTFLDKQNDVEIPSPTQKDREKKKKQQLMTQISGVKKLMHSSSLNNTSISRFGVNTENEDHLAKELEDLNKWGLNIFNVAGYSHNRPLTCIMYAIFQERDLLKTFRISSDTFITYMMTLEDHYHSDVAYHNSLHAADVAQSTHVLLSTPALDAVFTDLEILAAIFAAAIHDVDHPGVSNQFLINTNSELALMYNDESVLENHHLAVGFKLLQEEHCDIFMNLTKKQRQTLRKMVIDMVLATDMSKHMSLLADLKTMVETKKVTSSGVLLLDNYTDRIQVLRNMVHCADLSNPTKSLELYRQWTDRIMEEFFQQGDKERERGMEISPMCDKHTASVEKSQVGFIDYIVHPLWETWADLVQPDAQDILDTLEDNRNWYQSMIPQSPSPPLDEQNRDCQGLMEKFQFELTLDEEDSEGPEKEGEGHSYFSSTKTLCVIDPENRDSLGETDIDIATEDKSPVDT
# Sequence of Cytochrome P450 3A4 (Homo sapiens) (P08684 whole entry, looked up): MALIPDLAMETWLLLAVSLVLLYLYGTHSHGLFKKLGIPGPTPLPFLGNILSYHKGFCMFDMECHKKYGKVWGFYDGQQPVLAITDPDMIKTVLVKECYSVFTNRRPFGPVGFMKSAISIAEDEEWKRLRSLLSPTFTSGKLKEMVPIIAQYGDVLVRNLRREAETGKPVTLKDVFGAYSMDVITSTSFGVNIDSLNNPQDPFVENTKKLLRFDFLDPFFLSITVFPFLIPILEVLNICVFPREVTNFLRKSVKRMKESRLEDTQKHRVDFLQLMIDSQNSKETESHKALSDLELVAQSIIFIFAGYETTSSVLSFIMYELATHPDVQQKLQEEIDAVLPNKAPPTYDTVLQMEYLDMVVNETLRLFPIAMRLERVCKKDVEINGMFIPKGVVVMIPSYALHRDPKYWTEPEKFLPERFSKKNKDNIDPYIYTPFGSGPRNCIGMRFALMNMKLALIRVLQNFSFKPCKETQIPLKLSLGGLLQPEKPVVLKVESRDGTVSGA
# Sequence of Cytochrome P450 1A2 (Homo sapiens) (P05177 whole entry, looked up): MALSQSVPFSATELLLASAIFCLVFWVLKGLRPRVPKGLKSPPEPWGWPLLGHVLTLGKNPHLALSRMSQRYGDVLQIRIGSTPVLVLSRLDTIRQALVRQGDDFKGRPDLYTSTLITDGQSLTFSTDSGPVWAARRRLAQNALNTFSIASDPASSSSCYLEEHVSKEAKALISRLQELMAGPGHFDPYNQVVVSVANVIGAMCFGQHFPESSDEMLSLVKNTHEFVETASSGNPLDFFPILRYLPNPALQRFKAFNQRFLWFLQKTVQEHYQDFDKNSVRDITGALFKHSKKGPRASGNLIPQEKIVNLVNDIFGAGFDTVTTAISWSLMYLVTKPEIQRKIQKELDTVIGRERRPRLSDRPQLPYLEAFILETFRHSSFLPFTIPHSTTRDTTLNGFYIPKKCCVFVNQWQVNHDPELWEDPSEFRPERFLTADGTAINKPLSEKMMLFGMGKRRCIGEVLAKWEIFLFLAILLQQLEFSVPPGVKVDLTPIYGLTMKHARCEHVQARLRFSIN
# Sequence of Glucocorticoid receptor (Homo sapiens) (P04150 whole entry, looked up, the tested form may be a part): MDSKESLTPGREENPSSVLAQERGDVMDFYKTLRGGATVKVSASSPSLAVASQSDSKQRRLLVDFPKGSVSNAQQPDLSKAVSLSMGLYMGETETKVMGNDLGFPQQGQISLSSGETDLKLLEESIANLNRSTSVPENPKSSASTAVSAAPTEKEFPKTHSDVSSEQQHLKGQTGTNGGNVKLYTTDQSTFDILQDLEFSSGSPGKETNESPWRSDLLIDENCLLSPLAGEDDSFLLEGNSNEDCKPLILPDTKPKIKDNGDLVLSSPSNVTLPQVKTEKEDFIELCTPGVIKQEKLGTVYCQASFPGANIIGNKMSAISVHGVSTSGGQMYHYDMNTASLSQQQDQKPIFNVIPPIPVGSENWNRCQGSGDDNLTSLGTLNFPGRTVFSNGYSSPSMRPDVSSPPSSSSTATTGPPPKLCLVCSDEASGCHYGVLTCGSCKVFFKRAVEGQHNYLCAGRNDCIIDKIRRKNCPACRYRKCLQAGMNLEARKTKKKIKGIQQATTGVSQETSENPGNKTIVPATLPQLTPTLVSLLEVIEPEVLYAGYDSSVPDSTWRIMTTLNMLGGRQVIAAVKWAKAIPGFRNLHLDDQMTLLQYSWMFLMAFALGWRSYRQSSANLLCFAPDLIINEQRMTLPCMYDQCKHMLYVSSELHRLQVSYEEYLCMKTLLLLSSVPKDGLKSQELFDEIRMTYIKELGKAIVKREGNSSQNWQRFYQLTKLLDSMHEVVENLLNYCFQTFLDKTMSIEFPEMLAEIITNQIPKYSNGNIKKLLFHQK
# Sequence of Pyruvate kinase PKM (Homo sapiens) (P14618 whole entry, looked up): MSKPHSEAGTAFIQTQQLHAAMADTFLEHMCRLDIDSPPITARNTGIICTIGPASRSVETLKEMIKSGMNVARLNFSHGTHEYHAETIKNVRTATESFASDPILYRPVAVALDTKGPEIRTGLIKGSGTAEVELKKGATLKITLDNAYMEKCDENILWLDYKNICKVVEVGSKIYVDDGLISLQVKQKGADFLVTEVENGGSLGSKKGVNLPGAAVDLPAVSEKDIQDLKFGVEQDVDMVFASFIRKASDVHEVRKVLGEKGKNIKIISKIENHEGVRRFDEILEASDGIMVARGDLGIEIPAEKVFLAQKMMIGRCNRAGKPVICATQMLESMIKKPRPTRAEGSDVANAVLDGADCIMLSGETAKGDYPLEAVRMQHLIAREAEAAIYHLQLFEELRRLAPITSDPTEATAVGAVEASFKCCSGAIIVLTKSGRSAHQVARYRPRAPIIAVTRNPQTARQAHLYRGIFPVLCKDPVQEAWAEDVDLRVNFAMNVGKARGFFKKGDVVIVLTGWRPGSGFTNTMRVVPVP
compound,measurement,setting,value
COc1ccccc1N1CCN(CCN2C(=O)c3ccccc3C(C)(C)C2=O)CC1,Potency,[1],39.8 µM (active)
same,Potency,[2],> 46 µM
same,Potency,[3],> 46 µM
same,Potency,[4],inactive
same,Potency,[5],inactive
same,Potency,[6],inactive
same,Potency,[7],inactive
same,Potency,[8],inactive
same,Potency,[9],inactive
same,Potency,[10],inactive
c1ccc2sc(N3CCN(Cc4ccc5c(c4)OCO5)CC3)nc2c1,Potency,[1],1 µM (active)
same,Potency,[2],> 46 µM
same,Potency,[3],> 46 µM
same,Potency,[4],inactive
same,Potency,[11],0.631 µM (active)
same,Potency,[6],inactive
same,Potency,[7],inactive
same,Potency,[8],inactive
same,Potency,[9],inactive
same,Potency,[10],inactive
O=C(c1ccccc1)[C@@H]1O[C@H]1c1ccc(-c2ccccc2)cc1,Potency,[1],6.31 µM (active)
same,Potency,[2],> 46 µM
same,Potency,[3],> 46 µM
same,Potency,[4],inactive
same,Potency,[8],inactive
same,Potency,[9],inactive
same,Potency,[10],inactive
O=c1[nH]c2cc(Cl)ccc2c(O)c1-c1cccc(Oc2ccccc2)c1,Potency,[1],2.51 µM (active)
same,Potency,[2],> 46 µM
same,Potency,[3],> 46 µM
same,Potency,[4],inactive
same,Potency,[12],6.31 µM (active)
same,Potency,[7],inactive
same,Potency,[8],inactive
same,Potency,[9],inactive
same,Potency,[10],inactive
CC1(C)C(=O)NC2=C1C(=O)C(=O)c1ccccc12,Potency,[1],3.16 µM (active)
same,Potency,[2],> 46 µM
same,Potency,[3],> 46 µM
same,Potency,[5],inactive
same,Potency,[6],inactive
same,Potency,[12],2.51 µM (active)
same,Potency,[7],0.891 µM (active)
same,Potency,[8],inactive
same,Potency,[9],inactive
same,Potency,[10],inactive
CCOC(=O)C1=C(N)Oc2ccc(Br)cc2[C@@H]1[C@@H](C#N)C(=O)OCC,Potency,[1],0.251 µM (active)
same,Potency,[2],> 46 µM
same,Potency,[3],> 46 µM
same,Potency,[4],inactive
same,Potency,[5],inactive
same,Potency,[8],inactive
same,Potency,[9],inactive
same,Potency,[10],inactive
CCCCOc1cc(C[C@@H]2CNC(=O)N2)ccc1OC,"activity change, negative = inhibition",[13],-11.4%
same,Potency,[1],12.6 µM (active) and 10 µM (active)
same,"activity change, negative = inhibition",[14],-19.1%
same,"activity, negative = inhibition",[15],24.5%
same,Potency,[2],> 46 µM
same,Potency,[3],> 46 µM
same,Potency,[4],inactive
same,outcome,[16],inactive
same,Potency,[17],inactive
same,Potency,[6],inactive
same,Potency,[12],inactive
same,Potency,[18],inactive
same,outcome,[19],inactive
same,Potency,[20],inactive
same,outcome,[21],inactive
same,Potency,[22],inactive
same,Potency,[23],inactive
same,outcome,[24],inactive
same,outcome,[25],inactive
same,outcome,[26],inactive
same,Potency,[8],inactive
same,Potency,[9],inactive
same,Potency,[10],inactive
